Many of the other results were omitted from the sample, so hits are more common in it than they were.
IDE exosite inh = exo-site inhibitors of human insulin-degrading enzyme; P14735; purified IDE, FL-6b probe fluorescence polarization; active compounds read low; z-score at 20 µM; 17,000 compounds, 6.3% hits;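 active = z-score of -3 or lower, meaning strong loss of probe binding signal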;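 note: His-tagged human IDE residues 42-1019 made in E. coli with 30 nM FL-6b probe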
Target sequence (P14735 42-1019 limits assumed): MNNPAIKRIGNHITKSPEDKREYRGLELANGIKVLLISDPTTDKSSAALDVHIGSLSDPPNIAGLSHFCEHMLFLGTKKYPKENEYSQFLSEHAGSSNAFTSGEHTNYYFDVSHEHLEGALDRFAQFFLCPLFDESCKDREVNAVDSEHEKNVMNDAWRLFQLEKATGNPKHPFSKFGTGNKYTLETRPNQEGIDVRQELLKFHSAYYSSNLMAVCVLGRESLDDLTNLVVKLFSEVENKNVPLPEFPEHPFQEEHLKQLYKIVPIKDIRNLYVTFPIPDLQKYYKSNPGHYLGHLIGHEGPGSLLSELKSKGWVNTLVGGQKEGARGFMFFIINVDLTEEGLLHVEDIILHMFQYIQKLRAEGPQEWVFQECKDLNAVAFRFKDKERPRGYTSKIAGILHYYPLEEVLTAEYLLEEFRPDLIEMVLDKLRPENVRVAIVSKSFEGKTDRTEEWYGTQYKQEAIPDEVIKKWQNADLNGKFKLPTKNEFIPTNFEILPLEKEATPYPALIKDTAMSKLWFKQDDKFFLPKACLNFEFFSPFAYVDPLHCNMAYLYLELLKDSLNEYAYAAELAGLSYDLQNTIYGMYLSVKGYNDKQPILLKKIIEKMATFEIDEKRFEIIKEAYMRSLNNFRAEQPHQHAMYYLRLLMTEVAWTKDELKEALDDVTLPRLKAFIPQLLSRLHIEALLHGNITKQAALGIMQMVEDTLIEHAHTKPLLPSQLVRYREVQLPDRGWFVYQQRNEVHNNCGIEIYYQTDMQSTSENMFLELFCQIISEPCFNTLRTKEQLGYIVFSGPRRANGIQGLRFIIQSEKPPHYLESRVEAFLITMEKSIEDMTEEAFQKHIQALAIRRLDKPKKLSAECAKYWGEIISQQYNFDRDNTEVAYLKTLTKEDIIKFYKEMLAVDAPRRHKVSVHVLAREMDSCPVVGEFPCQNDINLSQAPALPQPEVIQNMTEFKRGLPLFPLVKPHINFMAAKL
* hit, by the source's call; ! = a repeat was not active.

SMILES | IDE exosite inh
CC(C)(O)C#Cc1ccc([C@H]2[C@H]3CN(C(=O)c4cccnc4)CCCCN3[C@H]2CO)cc1 | 0.85
Fc1cccc(CN2[C@@H]3CNC[C@H]2C3c2ccc(-c3ccncc3)cc2)c1 (stereo partly drawn) | -0.99
Cc1ccccc1S(=O)(=O)N1CCCCN2[C@@H](CO)[C@@H](c3ccc(-c4cccnc4)cc3)[C@@H]2C1 | -14*
N#C[C@H]1[C@H](c2ccc(C#Cc3ccccc3F)cc2)[C@H](CO)N1C(=O)c1cccnc1 | -2.4
CN1CCN(C(=O)C[C@@H]2CC[C@@H]3[C@H](COC[C@@H](O)CN3CC3CCCCC3)O2)CC1 | 0.48
CN(C[C@H]1N[C@H](CO)[C@@H]1c1ccc(-c2cccnc2)cc1)C(=O)NC1CCCC1 | -1.2
Cc1cccc(-c2ccc([C@@H]3[C@H](CO)N4CCCCN(S(=O)(=O)c5ccccc5F)C[C@@H]34)cc2)c1 | -22*
Cc1ccccc1-c1ccc([C@H]2[C@H](CO)N3CCCCN(C(=O)c4cccnc4)C[C@@H]23)cc1 | -3.9*
CN(C[C@@H]1N[C@H](CO)[C@H]1c1ccccc1)C(=O)c1ccccn1 | 0.75
CCC(=O)N1[C@H](CO)[C@H](c2ccc(-c3cccc(F)c3)cc2)[C@@H]1CNC(C)=O | 2.5
OC[C@@H]1[C@@H](c2ccc(-c3ccccc3)cc2)[C@@H]2CN(CCC(F)(F)F)CCCCN12 | 0.77
N#C[C@@H]1[C@@H](c2ccc(-c3cncnc3)cc2)[C@H](CO)N1C(=O)C1CCC1 | 4.7
O=C(Nc1ccccc1)N1CCCCN2[C@H](CO)[C@@H](c3ccc(C#Cc4ccccn4)cc3)[C@@H]2C1 | -0.6
CCC(=O)N1CCCCN2[C@H](CO)[C@@H](c3ccc(C#CCOC)cc3)[C@@H]2C1 | 2.4
COc1ccc(C#Cc2ccc([C@@H]3[C@@H](CO)N4C(=O)CN(C(C)=O)C[C@H]34)cc2)cc1 | 3.6
COCC(=O)N1[C@H](CO)[C@H](c2ccccc2-c2cccc(OC)c2)[C@@H]1C#N | 0.63
O=C(c1ccc(F)cc1)N1CC(=O)N2[C@H](C1)[C@H](c1ccc(-c3ccccc3F)cc1)[C@@H]2CO | 4.9
C[C@@H]1CN([C@H](C)CO)C(=O)c2cc(N(C)C)ccc2O[C@H]1CN(C)Cc1ccc(Oc2ccccc2)cc1 | -0.23
O=C(NCc1ccccc1)[C@H]1[C@H](CO)[C@H]2Cn3c(cccc3=O)[C@@H]1N2C(=O)Cc1ccccn1 | -0.64
CCCNC(=O)N1CC2(CCN(S(=O)(=O)CC)CC2)c2c([nH]c3cc(OC)ccc23)[C@@H]1CO | -1.9
COc1ccc(-c2ccc([C@H]3[C@H](C#N)N(C(=O)C4CCC4)[C@H]3CO)cc2)cc1 | 3.2
CN(C)CC#Cc1ccc([C@@H]2[C@@H](CO)N3C(=O)CN(C(=O)c4ccccc4)C[C@@H]23)cc1 | 4.2
CCS(=O)(=O)N1[C@H](C#N)[C@@H](c2ccc(C3=CCCCC3)cc2)[C@H]1CO | 3
COc1ccc(-c2ccc([C@H]3[C@H](CO)N4C(=O)CN(C(=O)C5CCC5)C[C@@H]34)cc2)cc1 | 1.7
CC(C)CC#Cc1ccc([C@@H]2[C@@H](CO)N3C(=O)CN(C(=O)Cc4ccccc4)C[C@@H]23)cc1 | 1.8
SMILES | IDE exosite inh
CS(=O)(=O)N1CC(=O)N2[C@H](CO)[C@H](c3ccc(C#CCc4ccccc4)cc3)[C@@H]2C1 | 0.97
O=C(c1ccc(F)cc1)N1CC(=O)N2[C@H](CO)[C@@H](c3ccc(-c4ccccc4)cc3)[C@H]2C1 | 2.4
O=C(C[C@H]1C[C@H]2c3cc(NS(=O)(=O)c4ccccc4)ccc3O[C@H]2[C@@H](CO)O1)N1CCOCC1 | 0.36
O=C(c1ccccn1)N1CC(=O)N2[C@H](C1)[C@@H](c1ccc(-c3cccc(F)c3)cc1)[C@@H]2CO | -7.7*
CCCN1C[C@H](C)[C@H](OC)CN(C)C(=O)c2cc(NC(=O)C3CCC3)ccc2OC[C@@H]1C | -0.26
N#C[C@H]1N[C@@H](CO)[C@H]1c1ccc(C2=CCCC2)cc1 | 2.5
CCCNC(=O)N1CC(=O)N2[C@H](CO)[C@H](c3ccc(-c4ccc(F)cc4)cc3)[C@@H]2C1 | 0.28
COCC(=O)N1[C@H](C#N)[C@H](c2ccccc2-c2cccc(OC)c2)[C@H]1CO | 0.64
CCC(=O)N1CCCCN2[C@@H](CO)[C@H](c3ccc(C#Cc4cccnc4)cc3)[C@@H]2C1 | -5.4*
COCC(=O)N1CCCCN2[C@H](CO)[C@@H](c3ccc(-c4ccccc4)cc3)[C@@H]2C1 | -0.53
OC[C@H]1[C@@H](c2ccc(-c3ccc(F)cc3)cc2)[C@@H]2CN(Cc3cccnc3)CCCCN12 | -1.7
COc1ccccc1-c1ccc([C@H]2[C@H]3CN(Cc4ccncc4)CCCCN3[C@H]2CO)cc1 | -4.7*
Cc1cccc(-c2ccc([C@@H]3[C@H]4CN(C(=O)c5ccc6c(c5)OCO6)CCCCN4[C@H]3CO)cc2)c1 | 1.5
Cc1ccccc1-c1ccccc1[C@H]1[C@@H](C#N)N(C(=O)c2ccc(F)cc2)[C@H]1CO | 0.092
Cc1cccc(-c2ccc([C@@H]3[C@H]4CN(C(=O)NC(C)C)CCCCN4[C@H]3CO)cc2)c1 | -12*
COc1cccc(-c2ccc([C@H]3[C@@H](CO)N4CCCCN(S(=O)(=O)c5cn(C)cn5)C[C@@H]34)cc2)c1 | 0.93
C/C=C/c1cccc(-c2nc(C(=O)NCCN3CCCCC3)cc3c2[C@H](CCO)N([S@@](=O)C(C)(C)C)C3)c1 | 2.1
COc1ccccc1-c1ccccc1[C@@H]1[C@@H](C#N)N(C(=O)C2CC2)[C@@H]1CO | 1.5
CCCNC(=O)N1[C@H](CO)[C@@H](c2ccccc2-c2ccccc2F)[C@@H]1C#N | -0.68
CCCC#Cc1ccc([C@H]2[C@@H](CO)N3C(=O)CN(C(=O)Cc4cccnc4)C[C@@H]23)cc1 | -0.66
COc1ccccc1C#Cc1ccc([C@@H]2[C@@H](CO)N3CCCCN(C(=O)C4CCC4)C[C@@H]23)cc1 | -9*
O=C(c1ccc2c(c1)OCO2)N1CC(=O)N2[C@@H](CO)[C@@H](c3ccc(C#Cc4ccccc4)cc3)[C@@H]2C1 | -5.2*
C[C@@H](O)C#Cc1ccc([C@@H]2[C@H]3CN(C(=O)c4cccc(F)c4)CCCCN3[C@H]2CO)cc1 | 0.25
O=S(=O)(Cc1ccccc1)N1[C@@H]2CNC[C@H]1C2c1ccc(-c2ccccc2)cc1 (stereo partly drawn) | -0.66
O=C(CN1CCOCC1)N1CCCCN2[C@H](CO)[C@H](c3ccc(-c4ccccc4F)cc3)[C@@H]2C1 | -0.00058
SMILES | IDE exosite inh
CCS(=O)(=O)Nc1ccc2c(c1)C(=O)N(C)[C@H]1CC[C@@H](CC(=O)NCc3ccc(OC)cc3)O[C@@H]1CO2 | -4.2*
COc1ccccc1-c1ccc([C@H]2[C@@H](CO)N(C(=O)C3CCOCC3)[C@H]2C#N)cc1 | -8.3*
COc1ccccc1-c1ccccc1[C@@H]1[C@@H](C#N)N(C(=O)CN(C)C)[C@@H]1CO | -0.39
O=C(Nc1cccc(F)c1)N1CC(=O)N2[C@H](C1)[C@H](c1ccc(Br)cc1)[C@@H]2CO | 0.76
CN(C)CC(=O)N1CCCCN2[C@H](CO)[C@H](c3ccc(/C=C/c4ccccc4)cc3)[C@H]2C1 | -11*
CC(C)NC(=O)NCC[C@H]1CC[C@@H](NS(=O)(=O)c2ccc(Oc3ccccc3)cc2)[C@H](CO)O1 | 0.58
CN(C)C(=O)c1cccc(-c2ccc([C@H]3[C@H]4CN(C(=O)C5CC5)CC(=O)N4[C@H]3CO)cc2)c1 | 2.4

Screening data from PubChem.
